Source: PubChem
Rows were chosen to be rich in hits. Some 17% of all compounds tested hit in one or more screens of this group.
DT40 TDP1 CPT – DT40-hTDP1 cell growth loss with CPT; hit rate 12% among 420,000; AID 686979; Potency, µM (top dose mostly 46.2 µM), without a hit: top-dose activity change, negative = growth inhibition, usual class: inhibitors; chicken DT40 Tdp1-/-;hTDP1 cells + 20 nM CPT, ATP luminescence, 48 h; note: % is set by controls: 0 for no effect and ±100 for the full control effect; nearly all actives have a fitted effect of over 55% in size
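Cell growth measured by CellTiter-Glo luminescence after a minimum 48 h, 37 C compound exposure with 20 nM CPT in Tdp1-knockout DT40 cells stably expressing hTDP1, seeded 400/well; qHTS titration format.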
TDP1 inh – TDP1 (human) enzyme inhibition; Q9NUW8; hit rate 0.28% among 350,000; Potency, µM (series often up to 130 µM), for the others: at the top dose activity change, negative = inhibition, hits mostly inhibitors; recombinant TDP1, AlphaScreen DNA substrate cleavage; note: % is set by controls: 0 for no effect and ±100 for the full control effect; nearly all actives have a fitted effect of over 40% in size
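Recombinant E. coli-expressed Tdp1 (1 nM) preincubated with compound 15 min at RT, then 5'-biotin/3'-phosphotyrosine-FITC DNA substrate (15 nM) added for 5 min. AlphaScreen beads (10 ug/ml) added, 10 min RT; tyrosine-FITC cleavage read as signal loss.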
ClpP mod – qHTS Assay for Activators of ClpP; AID 651965, 2013; Potency, µM (top dose mostly 57.5 µM), for the others: at the highest dose activity change, negative = active; ATP-dependent Clp protease proteolytic subunit (Bacillus subtilis (strain 168)), P80244; purified B. subtilis ClpP, FRET peptide cleavage, 20 min; hit rate 1.9% among 340,000; active = well fitted falling curve with a large enough effect; inconclusive = small, poorly fitted or top-dose-only effect; inactive = no such curve, though single readings can be large or run the other way; note: the source files actives as falling curves though it sought activators and does not explain the sign; nearly all actives have a fitted effect of over 65% in size
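Purified B. subtilis ClpP, 10 microg/mL final in Tris/HCl pH8 with KCl, BSA, glycerol and Tween-20, cleaved an Abz/nitrotyrosine-quenched decapeptide. Fluorescence (ex 320, em 430) was read at 0 and 20 min at room temperature. Delta was normalized to 5.8 microM ADEP and DMSO/no-enzyme controls.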
DT40 TDP1 no CPT – qHTS for Inhibitors of human tyrosyl-DNA phosphodiesterase 1 (TDP1): qHTS in cells in absence of CPT; DT40 Tdp1-/- hTDP1 cells, no CPT, ATP luminescence, 48 h; AID 686978, 2013; Potency, µM (doses to about 46.2 µM), for inactives: at the top dose activity change, negative = growth inhibition, most hits filed as inhibitors; hit rate 15% among 420,000; note: % is set by controls: 0 for no effect and ±100 for the full control effect; nearly all actives have a fitted effect of over 55% in size
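A cellular qHTS used chicken DT40 cells lacking endogenous Tdp1 but carrying stably transfected human TDP1. Compounds were applied without camptothecin, and cell growth kinetics were judged by ATP-dependent luminescence after ≥48 hr.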
Starred values were filed as active, the others as inactive; ? = inconclusive; . = not tested or not shown; ! = not confirmed by another sample; [ ] = remark or other dose. Unless noted, calls come from the whole dose curve; as a rule, active = well fitted curve in the direction sought with a large enough effect; inconclusive = small, poorly fitted or top-dose-only effect, or another doubt; inactive = no such curve, though single readings can be large; an effect the other way counts as inactive or inconclusive. Potency is the fitted concentration of half-maximal effect.

SMILES | DT40 TDP1 CPT | TDP1 inh | ClpP mod | DT40 TDP1 no CPT
CCOC(=O)Cc1cc(-c2ccc(OC)cc2)nc2ccc3ccccc3c12 | 18µM* | -9% | 8.9µM* | ?
CCc1noc(C)c1C(=O)N1CCCSC1=Nc1ccccc1 | 0% | . | -3% | -24%
COc1cc2c(NC3CCN(C)CC3)nc(N3CCCN(C)CC3)nc2cc1OCCCCCN(C)C | 11µM* | . | 4% | 14µM*
COc1ccc(NC(=O)CN2C(=O)/C(=C3\SC(=S)N(CCC(=O)O)C3=O)c3ccccc32)cc1 | -2% | 7% | -1% | 8%
COCCN1CCN(C(=O)c2cc(COc3ccc(F)c(F)c3)on2)CC1 | -5% | -2% | -5% | -15%
C[C@@H]1CN([C@H](C)CO)C(=O)c2cc(NC(=O)Nc3ccc(C(F)(F)F)cc3)ccc2O[C@H]1CN(C)Cc1ccc(Cl)c(Cl)c1 | ? | 2% | -16% | 21µM*
CCCCn1c(N)c(N(CC(C)C)C(=O)C2CCN(S(=O)(=O)c3ccc(C)cc3C)CC2)c(=O)[nH]c1=O | -11% | -3% | -2% | -6%
CCOc1ccc(-n2c(/C=C/c3cccc(F)c3)nc3cc(OC)c(OC)cc3c2=O)cc1 | 9.2µM* | 0% | 1% | 9.2µM*
Cc1cc2oc(C(=O)N(Cc3ccccc3)C3CCS(=O)(=O)C3)cc(=O)c2cc1C (configuration not stated) | ? | -2% | 0% | ?
O=C(CSC1=NCCN1)Nc1cccc([N+](=O)[O-])c1 | 15µM* | 6% | . | 21µM*
OCc1ccccc1SSc1ccccc1CO | 2.3µM* | . | . | 3.3µM*
Clc1ccc(-c2ccc(-c3nn4c(-c5ccco5)nnc4s3)o2)cc1 | ? | . | ? | 10µM*
O=C(C1CCN(S(=O)(=O)c2cccc3nonc23)CC1)N1CCN(c2cccc(Cl)c2)CC1 | 26µM* | 0% | 1% | 15µM*
CC(NC(=O)C1CCC(C(C)(C)C)CC1)C(c1ccccc1)N1CCOCC1 (configuration not stated) | ? | 0% | . | 23µM*
COc1ccc(C(C)(O)c2nc(-c3cccc(NC(C)=O)c3)cs2)cc1 (configuration not stated) | -72% | . | -1% | ?
CC(C)(C)OC(=O)NN1CC(=O)N2[C@@H](Cc3c([nH]c4ccccc34)C2(C)C)C1=O | -7% | . | . | -26%
CC[N+](CC)(CC#Cc1ccccc1)CC#Cc1ccccc1 | 2.6µM* | 5% | . | 2.1µM*
Cc1ccc(C2CC(=O)c3cnc(N4CCc5ccccc5C4)nc3C2)cc1 (configuration not stated) | ? | 3% | -9% | 18µM*
CC1CC(Nc2ccccc2)c2ccccc2N1C(=O)c1ccccc1F (configuration not stated) | 1.8µM* | . | -3% | 1µM*
CN(C)CCCN1C(=O)c2cccc3c([N+](=O)[O-])ccc(c23)C1=O | 2.3µM* | 3% | -5% | 2.3µM*
CC1(C)CN(c2ccccc2)N(Cc2ccc(F)cc2)C1=O | 9.2µM* | 2% | 0% | 9.2µM*
Cc1ccc(CNc2oc(-c3ccco3)nc2C#N)cc1 | 18% | 7%[56.1 µM] | 16µM* | ?
COc1ccc(NC(=O)CSC2=Nc3ccccc3C3=NC(CCC(=O)NC4CCCCC4)C(=O)N23)cc1Cl (configuration not stated) | ? | 5% | -1% | 23µM*
COCCCN1C(=O)C(CC(=O)NCCN2CCOCC2)CC(C(=O)N2CCOCC2)=C1C (configuration not stated) | -10% | . | 2% | -21%
CCc1cc2c(SCc3ccc(C(=O)OC)o3)ncnc2s1 | 4% | . | . | -17%
SMILES | DT40 TDP1 CPT | TDP1 inh | ClpP mod | DT40 TDP1 no CPT
CCOc1ccc(N2C(=O)CC(Cc3cc(C)cc(C)c3)C2=O)cc1 (configuration not stated) | -6% | . | 0% | ?
CCOc1ccc(C(C(=O)NCC2CCCO2)N(Cc2cccs2)C(=O)c2snc(C(N)=O)c2N)cc1 (configuration not stated) | 23µM* | 6% | . | 9.2µM*
COc1ccc(NC(=O)c2ccccc2OCC(=O)Nc2ccc(Br)cc2)cc1 | ? | . | -19% | ?
COc1ccccc1-c1cnc(C(O)c2ccc(SC)cc2)[nH]1 (configuration not stated) | 29µM* | . | -5% | ?
N#CC1(Cc2ccc(Cl)cc2)c2ccccc2C=CN1C(=O)c1ccccc1 (configuration not stated) | ? | 5% | -3% | 18µM*
CN(C(=O)c1cccc(NC(=O)Cc2ccc(NC(=O)C3CCCN(S(=O)(=O)c4cccc([N+](=O)[O-])c4)C3)cc2)c1)C1CCCCC1 (configuration not stated) | -29% | . | 1% | ?
COc1ccc(S(=O)(=O)Nc2cccc3c2O[C@H](CN(C)Cc2ccc(-c4ccccc4)cc2)[C@@H](C)CN([C@H](C)CO)C3=O)cc1 | ? | 3% | -3% | ?
Cc1ccc(NC(=O)C2CCN(C(=O)c3ccccc3C)CC2)cc1 | 1% | 0% | . | -28%
N#C/C(=C1\SCC(c2ccccc2Cl)S1)n1ccnc1 (configuration not stated) | ? | . | . | 24µM*
O=[N+]([O-])c1cnc(Sc2ccncn2)c([N+](=O)[O-])c1 | 1.2µM* | . | -1% | 1.2µM*
CCOc1ccc(CCNc2cc(C)nc3ncnn23)cc1OCC | 21µM* | -1% | -2% | 15µM*
CCn1nc(C)c(CNC(=O)c2cc(COc3ccccc3SC)on2)c1C | 21µM* | 7% | 0% | ?
CC(OC(=O)CCCN=C1NS(=O)(=O)c2ccccc21)C(=O)Nc1ccc(F)c(F)c1F (configuration not stated) | -19% | -4% | 2% | -10%
N#Cc1ccccc1CSc1nc(O)cc(=O)[nH]1 | -11% | 0% | 1% | -10%
COc1ccc(OC)c(-c2cc(C(=O)Nc3c(C)nn(Cc4ccccc4Cl)c3C)no2)c1 | 15µM* | 4% | 35µM* | 23µM*
CCOC(=O)CN1C(=O)C(Sc2n[nH]c(-c3ccccc3)n2)CCc2ccccc21 (configuration not stated) | 21µM* | 5% | 1% | 21µM*
CCCC1(c2ccccc2)NC(=O)N(CC(=O)c2[nH]c(C)c(C(=O)OCC)c2C)C1=O (configuration not stated) | ? | 2% | 0% | 21µM*
CCN(CCNCC(O)COCc1ccc(Cl)cc1)c1cccc(C)c1 (configuration not stated) | ? | 3% | . | ?
CC(=O)Nc1sc(/C(C#N)=C/c2ccc(Cl)c(Cl)c2)nc1-c1ccc(C)cc1 | -26% | 0% | -2% | -15%
Cc1cc(N2CCCC2=O)ccc1S(=O)(=O)NC1CCCCC1 | ? | -3% | . | 21µM*
